Test results reported in the supplement of paper PMC6555819.

What was measured:
Experiment in all cases: PBM binding z-score (relative to random genomic background probes); higher = stronger binding; sequences stand for … in GC…GCGATTGACAGCGTAGAATGAAGG
[1] = system: RARb homodimer (NR concentration 270 nM)
Procedure, shortened: (§1)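 Binding buffer was PBS pH 7.4 with 2% milk, 0.02% Triton X-100, 1 mM DTT, 0.2 mg/mL BSA and 0.4 mg/ml salmon testes DNA. In it, ligand-free nuclear receptor dimers were incubated 1 h on custom Agilent 4×180K protein-binding microarrays carrying double-stranded probes. Antibodies against each partner (one per run) detected binding, and z-scores were calculated against random background probes after regression normalization of scanned fluorescence.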

[2] = system: RARg:RXRa (NR concentration 270 nM, RXRa partner concentration 90 nM)
Procedure, shortened: as §1

[3] = system: RARg homodimer (NR concentration 270 nM)
Procedure, shortened: as §1

[4] = system: RXRa DBDmut IVT, anti-RXR (DBD mutation: RXRa K156A/R161A, NR concentration 90 nM)
Procedure, shortened: as §1

[5] = system: RXRa homodimer (NR concentration 180 nM)
Procedure, shortened: as §1

[6] = system: THRa:RXRa (NR concentration 90 nM, RXRa partner concentration 90 nM)
Procedure, shortened: as §1

[7] = system: THRa homodimer (NR concentration 90 nM)
Procedure, shortened: as §1

[8] = system: VDR:RXRa (NR concentration 270 nM, RXRa partner concentration 90 nM)
Procedure, shortened: as §1

[9] = system: VDR homodimer (NR concentration 270 nM)
Procedure, shortened: as §1

Row | Sequence | PBM binding z-score [1] | PBM binding z-score [2] | PBM binding z-score [3] | PBM binding z-score [4] | PBM binding z-score [5] | PBM binding z-score [6] | PBM binding z-score [7] | PBM binding z-score [8] | PBM binding z-score [9]
1 | ATACCAAGGTGATCGTGAGGTCGTTAATACTAAC | 1.68 | 1.93 | 0.856 | 0.881 | 1.32 | 3.3 | 2.44 | 3.1 | 3.04
2 | AATACAGGGTCATCGTATGCCAGAGTACGCACAG | 3.1 | 5.61 | 4.95 | 3.42 | 6.33 | 3.67 | 1.21 | 5.08 | 3.64
3 | AGAATGAGGTTACCAAAGCTCAGGGAAACGCTTG | 0.544 | 1.91 | 1.54 | 1.04 | 2.62 | 2.83 | 0.864 | 0.99 | -0.0119
4 | TATACAGGGTCAAAGGCCAGAATACGAATGTCGA | 3.2 | 5.71 | 5.1 | 2.7 | 6.99 | 3.41 | 0.697 | 4.62 | 2.6
5 | AATACAGGGTCATCGTAGGCAAGAGTACGCACAG | 3.24 | 5.6 | 5.07 | 3.51 | 6.7 | 4.16 | 1.5 | 5.23 | 3.96
6 | GCTATCAGGCCATTTGGGTCACTCAATGACGGGC | 2.39 | 1.19 | 1.66 | 0.754 | 0.858 | 2.55 | 1.57 | 1.38 | 0.781
7 | GGAACGAGGGCAAAGTAGATAGCATCTGTCGACG | 0.856 | 1.46 | 1.74 | 2.46 | 1.05 | 0.805 | -0.36 | 0.414 | 0.946
8 | CCTCGGAGGACAACAGGAGGTGAGAGCTGCCAGA | 1.05 | 0.71 | 1.35 | -0.141 | -0.117 | 1.44 | 0.525 | -0.342 | -0.285
9 | TCTTGTAGATCAGCACGTTAAGAAAGCTGGCCAA | -0.823 | -0.246 | -0.479 | 0.626 | -0.185 | -0.261 | -0.422 | 0.0103 | -0.0275
10 | ATACCAAGGTGACCGTGAGGTCGTTGATACTAAC | 2.9 | 3.36 | 1.96 | 0.82 | 2.27 | 3.74 | 3.08 | 4.04 | 2.81
11 | CGTCCACGGTCAGAGAGGTCAGTGAATGCCGAGT | 4.32 | 3.6 | 4.74 | 0.914 | 2.75 | 2.54 | 0.458 | 4.97 | 2.11
12 | CCGACCGGGGCAAGGTTACCATAACGCACAGCCA | 1.54 | 1.65 | 1.73 | -0.596 | 1.39 | 1.64 | 0.837 | 0.334 | 0.12
13 | TCACATAGGTAAAAGGTGAAAGTCGGTGTGGTAA | 1.98 | 2.02 | 0.992 | 1.3 | 3.3 | 1.72 | 0.0653 | 1.8 | -0.0676
14 | CCTCGGATGACAACAGGAGGTCAGAGCTGCCAGA | 3 | 2.24 | 1.91 | -0.48 | 2.01 | 1.92 | 0.407 | 1.55 | 0.749
15 | CCAACTAGGTCAAAGGTCAAAGTCGAGCCAACCA | 5.33 | 9.03 | 7.43 | 3.14 | 10.2 | 4.82 | 1.79 | 6.81 | 3.47
16 | AGAACGAGTGCACGCTGAGTTGATAGCAGAGTAG | -0.576 | 0.354 | 0.356 | 3.07 | 0.384 | -0.0909 | -0.746 | 2.1 | 2.64
17 | TAGCCTAGGTCATTCATGGGCCAGTATAGAAAGC | 2.52 | 4.74 | 4.57 | 1.84 | 3.2 | 2.71 | 0.289 | 2.16 | 0.945

Row | Sequence | PBM binding z-score [1] | PBM binding z-score [2] | PBM binding z-score [3] | PBM binding z-score [4] | PBM binding z-score [5] | PBM binding z-score [6] | PBM binding z-score [7] | PBM binding z-score [8] | PBM binding z-score [9]
18 | GCATATAGGTAATACAAGGTGAAAATCCGATTGT | 0.426 | 0.529 | 0.709 | 0.0693 | 0.677 | 3.98 | 0.487 | 0.212 | 0.0319
19 | TCTTGTAGATCAAGCAGGTTAGGAAAGCCTGAGT | 0.012 | -0.289 | -0.589 | 0.37 | -0.0446 | 0.0299 | -0.467 | 0.203 | 0.231
20 | TCTAGTTGGTCAAAGGTCACACATTCGAAATGCG | 5.15 | 6.77 | 5.76 | 1.62 | 7.57 | 4 | 2.07 | 5.09 | 2.42
21 | TAGCCTAGGTCATTCAGGGGCCAGTAGAGAAAGC | 3.21 | 6.31 | 4.35 | 1.84 | 2.97 | 3.63 | 0.688 | – | 1.53
22 | TCTTGTAGATCAAGCTGGTTAAGAAAGCCTGAGT | -0.589 | -0.384 | -0.528 | 0.614 | -0.39 | -0.367 | -0.87 | – | -0.547
23 | TCTTTTAGATCAAAGGTTAAGAAAGCCGAAGCCT | 1.42 | 1.81 | 1.01 | 1.32 | 2.81 | 1.33 | -0.158 | 1.51 | -0.294
24 | TAATATAGGTAAAAGGTGAAAGTCGGTGTGGTAA | 2.01 | 2.15 | 1.32 | 0.341 | 2.95 | 1.87 | 0.816 | 1.59 | 0.638
25 | TCTCGGAGGACACGAAGGTCAGAGATTTCCAGAG | 3.84 | 3.05 | 4.12 | 0.78 | 1.99 | 2.92 | 1.1 | 2.26 | 1.7
26 | AGAATGAGGTTATTAAGCTCAGGGAATTGCGGTC | 0.163 | 0.737 | 0.334 | 2 | 1.6 | 1.99 | 0.104 | 1.38 | 0.783
27 | TAGCCTAGGTCATGGCCCAGTATACCACGCGAAC | 3.06 | 4.47 | 4.41 | 0.508 | 3.73 | 3.38 | 1.49 | – | 0.698
28 | TCGAGTCGGTTAGTCGGGGCATTCAGCCAACATA | -0.0359 | -0.443 | -0.657 | 0.05 | -0.48 | 0.291 | -0.232 | 0.217 | 0.101
29 | ACTATTAGATGAGACGAGGGCAACCGATAGGTTG | 1.3 | 0.879 | 1.09 | 0.518 | 0.632 | 1.42 | 0.659 | – | 0.77
30 | TATATAGGGTCAAAGGCCAGAGTACGAATGTCGA | 3.73 | 5.52 | 5.07 | 3.21 | 6.74 | 3.92 | 1.41 | 4.75 | 2.45
31 | ATCTCTAGGTAAAAGTTCAGAGAATCCCGAGGAT | 2.16 | 2.02 | 1.97 | 0.853 | 1.87 | 1.24 | -0.00417 | – | 1.91
32 | TTACCAAGGTAAAGGTCGTTGATCCCTCTGTAGA | 2.13 | 1.95 | 1.08 | 0.533 | 2.7 | 2.48 | 0.667 | – | 1.55
33 | CCTAGCAGGTCAGGGTCACTCAAGCATTTCGCTT | 4.32 | 5.02 | 5.1 | 1.94 | 5.24 | 3.71 | 1.83 | – | 2.32
34 | TCTAGTTGGTCAAAGGTCACACGCTCGAAATGCG | 5.31 | 7.41 | 6.67 | 1.72 | 8.75 | 4.01 | 2.09 | – | 2.92
